Experimental data: PubChem BioAssay (EPA / NIEHS)
Records with an inconclusive call do not appear. Activity calls are given as the source filed them. Rule for the calls: active = hit-call score of the fitted dose curve at least 0.9, where 1 is the maximum; inconclusive = response in the unintended direction; inactive = score below 0.9.

Assay: ACEA_ER_AUC_viability: ACEA Biosciences xCELLigence Real-Time Cell Analysis on Estrogen Receptor Agonism for Viability (AID 2283782);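 note: hit means loss of impedance signal meaning reduced cell growth or viability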
How it was run: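 Continuous-exposure impedance cell analysis uses T-47D cells in charcoal-stripped serum, eight 1:4 dilutions topping at 100 uM final, biological duplicate. Area under the growth curve at 80 h is fitted against DMSO baseline.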

Compound | outcome | AC50
CCC(C)=O | inactive | 
NC1CCCCC1N (configuration not stated) |  | 77.1 µM (active)
CC(C)(C)c1ccc(C(=O)O)cc1 |  | 50 µM (active)
C/C=C(\C)C(=O)OCCc1ccccc1 |  | 67.4 µM (active)
Nc1ccc(NCCO)c([N+](=O)[O-])c1 | inactive | 
C=CCCCCCCCCCC | inactive | 
CS(=O)(=O)c1ccc(Cl)cc1 | inactive | 
CC(C)(N=C=O)c1cccc(C(C)(C)N=C=O)c1 |  | 33.1 µM (active)
CC(C)(CO)[C@@H](O)C(=O)NCCC(=O)O | inactive | 
CC(C)CCOC(=O)c1ccccc1 | inactive | 
CC(=O)NCCO | inactive | 
C=CC(C)(O)CCC=C(C)C (configuration not stated) | inactive | 
